# Rows were chosen to be rich in hits. Some 2.6% of all compounds tested hit in one or more screens of this group.
# AmpC inh no det: blocks E. coli AmpC beta-lactamase in absence of detergent; P00811; AmpC nitrocefin hydrolysis, absorbance 480 nm, no detergent; Potency, µM (titrated, usually from 28.7 µM), without a hit: top-dose activity change, negative = inhibition; 1.8% of 71,000 active; further: % of control where 0% means no effect
# Target sequence (P00811 whole entry, looked up): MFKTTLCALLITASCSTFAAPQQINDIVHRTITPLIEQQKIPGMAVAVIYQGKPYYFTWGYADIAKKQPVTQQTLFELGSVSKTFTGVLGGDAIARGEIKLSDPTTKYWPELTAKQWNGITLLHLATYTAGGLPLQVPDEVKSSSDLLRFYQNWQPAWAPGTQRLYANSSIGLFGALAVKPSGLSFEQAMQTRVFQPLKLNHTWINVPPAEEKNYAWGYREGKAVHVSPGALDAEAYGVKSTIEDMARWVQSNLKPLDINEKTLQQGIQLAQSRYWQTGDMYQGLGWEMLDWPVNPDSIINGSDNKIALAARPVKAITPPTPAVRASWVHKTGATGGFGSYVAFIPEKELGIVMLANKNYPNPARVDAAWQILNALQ
#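 AmpC, 20 mM phosphate pH 7.0; 15 min cpd preinc, RT; start with nitrocefin (800 uM stock); A480 kinetic read, 20 s intervals, 4 min. No-enzyme wells = negative control.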
# AmpC det inh: blocks E. coli AmpC beta-lactamase in presence of detergent; AID 584; P00811; purified AmpC, nitrocefin hydrolysis with detergent; Potency, µM (top dose mostly 28.7 µM), for inactives: at the top dose activity change, negative = inhibition; 0.09% of 71,000 active; active means well fitted curve in the direction sought with a large enough effect; inconclusive means small, poorly fitted or top-dose-only effect; further: on the % scale 0 is the no-effect control and ±100 the full control effect
#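 E. coli AmpC (5.3 nM) in 20 mM phosphate pH 7.0 with 0.01% Triton X-100, preincubated 15 min RT with compound; nitrocefin (2 uL of 800 uM stock) hydrolysis followed by 480 nm absorbance every 20 s over 4 min.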
# Prx2 Sm inh: blocks S. mansoni peroxiredoxin 2 enzymatic activity; S. mansoni Prx2 activity coupled to TGR/GSH (TGR is thioredoxin glutathione reductase), NADPH fluorescence loss, qHTS; Potency, µM; 0.07% of 65,000 active
#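 Coupled assay in which S. mansoni TGR passes NADPH reducing equivalents via glutathione to Prx2, which reduces H2O2. Compounds were preincubated 15 min at room temperature with 25 nM TGR/50 nM Prx2 mix. Kinetic NADPH fluorescence loss (ex 365/em 450 nm) was monitored.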
# Anthrax LT inh: blocks cellular internalization of anthrax lethal toxin | Cells, anthrax lethal toxin internalization, FRET ratio (460/530) | Potency, µM (highest dose often 40 µM), without a hit: at the highest dose activity change, negative = inhibition, most hits filed as inhibitors | 0.67% of 70,000 active | AID 912; further: on the % scale 0 is the no-effect control and ±100 the full control effect; nearly all actives have a fitted effect of over 50% in size
# Starred values were filed as active, the others as inactive; ? = inconclusive; . = no result given; ! = a repeat was not active; [ ] = dose if it differs, or a comment. Unless noted, the call rests on the fitted dose curve. Potency means the concentration at half of the fitted maximal effect.
SMILES,AmpC inh no det,AmpC det inh,Prx2 Sm inh,Anthrax LT inh
O=C(Nc1ccc(N2C(=O)C3C4C=CC(C4)C3C2=O)cc1)Nc1nncs1 (stereo not drawn),4µM*[single pt active],5%,>57,-20%
Cc1ccc(S(=O)(=O)CCC(=O)c2ccc(O)cc2O)cc1,13µM*,7%,.,13µM*
COc1cc(OC)c(C2=NOC(C(=O)Nc3cc(C)nn3-c3ccccc3)C2)cc1Cl (stereo not drawn),78%,0%,>57,?
COc1ccc2c3c([nH]c2c1)C(C)=NCC3,-1%,-3%,>57,?
O=C(CSc1nnc2scc(-c3ccccc3)n12)NCc1ccco1,3%,-1%,>57,0%
CCOC(=O)c1c(C)[nH]c2ccc3c(c12)CN1CCc2cc(OC)ccc2[C@@H]1O3,22%,-3%,>57,2.5µM*
O=C1CC(c2ccc(S(=O)(=O)NCc3ccccc3)cc2)CN1 (stereo not drawn),4µM*[single pt active],14%,>57,-8%
CC1=C(C(=O)OC(C)C)C(c2c[nH]c3ccccc23)n2ncnc2N1 (stereo not drawn),4µM*[single pt active],12%,>57,4%
c1ccc(C(c2ccccc2)N2CC3(CCNCC3)C2)cc1,36%,-3%,>57,10µM*
O=C(NCCc1c[nH]c2ccccc12)c1c(Cl)nc2sccn12,13µM*,-3%,>57,9%
CC(C)(CNC(=O)C1CCCC1)CNC(=O)C1CCCC1,6%,-4%,>57,3%
CN(C(=O)NC(=O)C1=C(N2CCOCC2)/C(=C/c2ccccc2)CC1)S(C)(=O)=O,124%,-1%,>57,4%
COCc1nnc(NS(=O)(=O)c2ccc(C)cc2)s1,-10%,15%,>57,-6%
Cc1onc(-c2c(F)cccc2Cl)c1C(=O)NCc1cccs1,-3%,-2%,>57,11%
CCCC1C(c2ccco2)NC(c2ccco2)CC1(C)O (stereo not drawn),-10%,-3%,>57,10µM*
COc1ccc(NC(=O)Nc2cccc(C)n2)cc1,4µM*[single pt active],10%,>57,-13%
N#Cc1sc2nc(-c3ccccc3)cc(-c3ccco3)c2c1N,6.3µM*,-1%,>57,?
Cc1ccc2oc(=O)c3cnn(CC(=O)N4CCCCC4C)c3c2c1 (stereo not drawn),21%,3%,>57,?
COC(=O)c1ccccc1NC(=O)N1c2ccccc2CC1C (stereo not drawn),8%,-6%,>57,16µM*
CCOC(=O)N1CCN(c2c(N3CCN(c4ccccn4)CC3)c(=O)c2=O)CC1,4µM*[single pt active],13%,>57,-10%
COc1ccc(OC)c(NC(=O)c2nnn(CCc3ccccc3)c2N)c1,4µM*[single pt active],12%,>57,-13%
COCCNc1nc(SCC(=O)N2CCN(c3ccccc3OC)CC2)nc2ccccc12,96%,0%,>57,11%
Nc1nc2c(s1)CC(c1ccccc1)CC2 (stereo not drawn),7.9µM*,8%,>57,4%
COc1ccc(NC(=O)N2c3ccccc3CC2C)cc1OC (stereo not drawn),19%,-6%,>57,4%
COc1ccccc1CNc1nc(-c2ccc(N(C)C)cc2)nc2ccccc12,-5%,5%,>57,?
SMILES,AmpC inh no det,AmpC det inh,Prx2 Sm inh,Anthrax LT inh
CCCC/C(C)=C/[C@@H](NP(=O)(c1ccccc1)c1ccccc1)c1ccccc1,41%,14%,.,10µM*
O=C(Nc1nccs1)c1cc(N2CCOCC2)nc2ccccc12,40%,14%,>57,6%
c1ccc(CCNc2ccc3nncn3n2)cc1,3.2µM*[single pt active],12%,>57,-13%
O=C(Nc1cnn(Cc2ccc(Cl)cc2Cl)c1)c1noc2c1CCCC2,4µM*[single pt active],13%,>57,?
COc1cccc(-n2c(Cc3cc(=O)[nH]c(=O)[nH]3)nnc2SCC(=O)N2CCCCC2)c1,4µM*[single pt active],12%,>57,-2%
CCNc1ncc2nc(C)c(=O)n(-c3ccc(OC)cc3)c2n1,15%,-4%,>57,-29%
COc1ccc(S(=O)(=O)NCCSCc2ccco2)cc1,13µM*[single pt active],14%,>57,-4%
O=C1CC(c2ccc3c(c2)OCO3)c2cc3c(cc2N1)OCCO3 (stereo not drawn),-8%,8%,>57,0%
O=C(CSc1nnc(-c2ccccc2O)o1)Oc1ccc(OCc2ccccc2)cc1,13µM*[single pt active],-7%,>57,-13%
O=C(CSc1nnc2scc(-c3ccccc3)n12)NCc1ccc2c(c1)OCO2,-2%,12%,>57,9%
CCC(C)N(CCNC(=O)CC1Oc2ccc(C)cc2NC1=O)C1CCCCC1 (stereo not drawn),7%,8%,>57,?
CCOC(=O)c1c(C)[nH]c(C)c1C(=O)COC(=O)C1CCCN1S(=O)(=O)c1ccccc1F (stereo not drawn),53%,1%,.,4%
O=C1NC(Nc2ccccn2)(C(F)(F)F)C(=O)N1c1ccc(F)cc1 (stereo not drawn),-2%,-3%,>57,.
CCC1CCCCN1CCCNC(=O)CC1Oc2ccccc2NC1=O (stereo not drawn),4µM*[single pt active],12%,>57,-10%
O=C(CCl)c1ccc(Cl)cc1Cl,-3%,12%,.,5µM*
Cc1cc(O)c(C(C)(C)C)cc1Sc1cc(C(C)(C)C)c(O)cc1C,13µM*,6%,.,?
CN(CC(=O)Nc1ccc(C#N)cc1)Cc1ccc(Cl)cc1,4%,-2%,>57,-13%
CN1C(=O)CC(N2CCC(c3nc4ccccc4[nH]3)CC2)C1=O (stereo not drawn),4µM*[single pt active],13%,>57,-3%
COc1ccc(CCNc2oc(-c3ccc(C)cc3)nc2C#N)cc1OC,4µM*[single pt active],12%,>57,9%
COc1ccc2cc3cc(C(=O)NCCc4ccc(OC)c(OC)c4)oc3nc2c1,65%,-2%,>57,13µM*
Cc1ccc2c(c1)NC(=O)C(CC(=O)NCCCN1CCN(C3CCCCC3)CC1)O2 (stereo not drawn),8%,8%,>57,-6%
COc1ccccc1-c1ccc2ncnc(N3CCOCC3)c2c1,133%,7%,>57,?
Cn1c(C(=O)N2CCN(c3ccccc3F)CC2)cc2c(=O)n(C)c3ccccc3c21,4µM*[single pt active],13%,>57,-3%
CC(C)OC(=O)c1cc(=O)[nH]c2ccccc12,5%,-3%,>57,-5%
Cc1nc2c3ccccc3n(CC#N)c(=O)n2n1,2.5µM*[single pt active],11%,>57,-11%
Cc1cc(NC(=O)Cn2c(=O)n(Cc3ccccc3)c(=O)c3ccccc32)no1,10µM*,-1%,>57,-7%
O=C(NCc1ccc2c(c1)OCO2)c1ccc(NS(=O)(=O)c2ccc3c(c2)OCCO3)cc1,10µM*,-2%,>57,-9%
CCOC(=O)N1CCC(Nc2c(-c3ccc(C)c(C)c3)c(=O)c2=O)CC1,14%,-1%,>57,10%
COc1ccc(CCNc2nc(N3CCCCC3)nc(N3CCCCC3)n2)cc1OC,92%,-7%,>57,6.3µM*
CCCCN(Cc1cc2cc(OC)ccc2[nH]c1=O)C(=O)c1ccco1,9%,-2%,.,6%
